Measured values from the supplement of paper PMC4466140.

The binders below were run against ScBbc1 (assay: SPOT peptide array binding signal intensity (averaged, normalized) (arbitrary units (background-subtracted, floor 0; scale differs between SH3 domains)); higher = stronger binding of the SH3 domain to the peptide).
Procedure, shortened: (§1)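 Binding signal is given in arbitrary units that differ between domains and is the normalized, background-subtracted spot intensity averaged across replicates. Each GST-SH3 fusion from one of four yeast species was made in E. coli BL21(DE3), purified on glutathione Sepharose and incubated at 10 μg/ml overnight at 4°C on cellulose-bound synthetic 15-mer peptides in which cysteines were replaced by serines. Detection used anti-GST antibody, an HRP anti-mouse secondary and luminol, followed by imaging and Genespotter quantification.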

Binder | SPOT peptide array binding signal intensity
RKLRTVPGVPLIHLT | 21

What follows are binders tested against ScBem1-D1 in the same assay as above.
Procedure, shortened: as §1

Binder | SPOT peptide array binding signal intensity
RKLRTVPGVPLIHLT | 27.5

These binders were tested against ScBzz1-D1 in the same assay as above.
Procedure, shortened: as §1

Binder | SPOT peptide array binding signal intensity
RKLRTVPGVPLIHLT | 10

These binders were tested against ScBzz1-D2 in the same assay as above.
Procedure, shortened: as §1

Binder | SPOT peptide array binding signal intensity
RKLRTVPGVPLIHLT | 1.5

Each binder was assayed against ScCyk3 in the same assay as above.
Procedure, shortened: as §1

Binder | SPOT peptide array binding signal intensity
RKLRTVPGVPLIHLT | 9

Each binder was assayed against ScFus1 in the same assay as above.
Procedure, shortened: as §1

Binder | SPOT peptide array binding signal intensity
RKLRTVPGVPLIHLT | 37

Each binder was assayed against ScHof1 in the same assay as above.
Procedure, shortened: as §1

Binder | SPOT peptide array binding signal intensity
RKLRTVPGVPLIHLT | 1

What follows are binders tested against ScHse1 in the same assay as above.
Procedure, shortened: as §1

Binder | SPOT peptide array binding signal intensity
RKLRTVPGVPLIHLT | 178

These binders were tested against ScLsb1 in the same assay as above.
Procedure, shortened: as §1

Binder | SPOT peptide array binding signal intensity
RKLRTVPGVPLIHLT | 1.5

These binders were tested against ScLsb2 in the same assay as above.
Procedure, shortened: as §1

Binder | SPOT peptide array binding signal intensity
RKLRTVPGVPLIHLT | 2

What follows are binders tested against ScLsb3 in the same assay as above.
Procedure, shortened: as §1

Binder | SPOT peptide array binding signal intensity
RKLRTVPGVPLIHLT | 1030

Each binder was assayed against ScLsb4 in the same assay as above.
Procedure, shortened: as §1

Binder | SPOT peptide array binding signal intensity
RKLRTVPGVPLIHLT | 22

These binders were tested against ScMyo3 in the same assay as above.
Procedure, shortened: as §1

Binder | SPOT peptide array binding signal intensity
RKLRTVPGVPLIHLT | ≤ 0

These binders were tested against ScMyo5 in the same assay as above.
Procedure, shortened: as §1

Binder | SPOT peptide array binding signal intensity
RKLRTVPGVPLIHLT | 2

These binders were tested against ScNbp2 in the same assay as above.
Procedure, shortened: as §1

Binder | SPOT peptide array binding signal intensity
RKLRTVPGVPLIHLT | 1190

What follows are binders tested against ScPex13 in the same assay as above.
Procedure, shortened: as §1

Binder | SPOT peptide array binding signal intensity
RKLRTVPGVPLIHLT | 59.5

These binders were tested against ScRvs167 in the same assay as above.
Procedure, shortened: as §1

Binder | SPOT peptide array binding signal intensity
RKLRTVPGVPLIHLT | 1390

What follows are binders tested against ScSho1 in the same assay as above.
Procedure, shortened: as §1

Binder | SPOT peptide array binding signal intensity
RKLRTVPGVPLIHLT | 110

These binders were tested against ScSla1-D1-D2 in the same assay as above.
Procedure, shortened: as §1

Binder | SPOT peptide array binding signal intensity
RKLRTVPGVPLIHLT | 73

What follows are binders tested against ScSla1-D3 in the same assay as above.
Procedure, shortened: as §1

Binder | SPOT peptide array binding signal intensity
RKLRTVPGVPLIHLT | 23.5

The binders below were run against SpAbp1-D1 in the same assay as above.
Procedure, shortened: as §1

Binder | SPOT peptide array binding signal intensity
RKLRTVPGVPLIHLT | 17.5

Each binder was assayed against SpBbc1 in the same assay as above.
Procedure, shortened: as §1

Binder | SPOT peptide array binding signal intensity
RKLRTVPGVPLIHLT | ≤ 0

The binders below were run against SpBzz1-D1 in the same assay as above.
Procedure, shortened: as §1

Binder | SPOT peptide array binding signal intensity
RKLRTVPGVPLIHLT | 71.5

What follows are binders tested against SpBzz1-D2 in the same assay as above.
Procedure, shortened: as §1

Binder | SPOT peptide array binding signal intensity
RKLRTVPGVPLIHLT | ≤ 0

The binders below were run against SpCyk3 in the same assay as above.
Procedure, shortened: as §1

Binder | SPOT peptide array binding signal intensity
RKLRTVPGVPLIHLT | ≤ 0

Each binder was assayed against SpHof1 in the same assay as above.
Procedure, shortened: as §1

Binder | SPOT peptide array binding signal intensity
RKLRTVPGVPLIHLT | 22.8

These binders were tested against SpHof1-2 in the same assay as above.
Procedure, shortened: as §1

Binder | SPOT peptide array binding signal intensity
RKLRTVPGVPLIHLT | 2

The binders below were run against SpHof1-3 in the same assay as above.
Procedure, shortened: as §1

Binder | SPOT peptide array binding signal intensity
RKLRTVPGVPLIHLT | 229

What follows are binders tested against SpHse1 in the same assay as above.
Procedure, shortened: as §1

Binder | SPOT peptide array binding signal intensity
RKLRTVPGVPLIHLT | 68.8

These binders were tested against SpLsb1 in the same assay as above.
Procedure, shortened: as §1

Binder | SPOT peptide array binding signal intensity
RKLRTVPGVPLIHLT | 3.25

What follows are binders tested against SpLsb4 in the same assay as above.
Procedure, shortened: as §1

Binder | SPOT peptide array binding signal intensity
RKLRTVPGVPLIHLT | 369

What follows are binders tested against SpMyo1 in the same assay as above.
Procedure, shortened: as §1

Binder | SPOT peptide array binding signal intensity
RKLRTVPGVPLIHLT | 2.75

These binders were tested against SpNbp2 in the same assay as above.
Procedure, shortened: as §1

Binder | SPOT peptide array binding signal intensity
RKLRTVPGVPLIHLT | 7.5

These binders were tested against SpPex13 in the same assay as above.
Procedure, shortened: as §1

Binder | SPOT peptide array binding signal intensity
RKLRTVPGVPLIHLT | ≤ 0

Each binder was assayed against SpRvs167 in the same assay as above.
Procedure, shortened: as §1

Binder | SPOT peptide array binding signal intensity
RKLRTVPGVPLIHLT | 616

Each binder was assayed against SpSla1-D1-D2 in the same assay as above.
Procedure, shortened: as §1

Binder | SPOT peptide array binding signal intensity
RKLRTVPGVPLIHLT | 1

These binders were tested against SpSla1-D3 in the same assay as above.
Procedure, shortened: as §1

Binder | SPOT peptide array binding signal intensity
RKLRTVPGVPLIHLT | ≤ 0
